According to PubChem BioAssay (NCI):
“And” between values parts separate entries of the source, which are not always exact repeats. Identical values can stand only once. About 79,000 compounds went through this panel and 15% of them were active in at least one assay; those are over-represented in the sample as a whole. Unmarked numbers belong to inactive results. The source made the active and inactive calls. Cut-off read from the data, not from the text of the source: active = growth inhibition above about 70%; inactive = the rest.

experiment: NCI Yeast Anticancer Drug Screen. Data for the mec2-1 strain (AID 157); conditions: S. cerevisiae mec2-1 strain, at 50.0 µM, hits give high values
Outline: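 Yeast mec2-1 mutant treated with compound. Readout: growth inhibition vs vehicle controls.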

Row | Compound | growth inhibition
1 | COc1ccc(/C=C2\CCc3ccccc3C2=O)cc1OC | 60.3%
2 | CC(C)c1ccc(O)c(=O)cc1 | 93.8% (active) and 94.7% (active) and 94.6% (active)
3 | O=Cc1ccccc1B(O)O | 99.6% (active)
4 | OCC(O)C(O)C(O)C(O)c1nc2ccccc2[nH]1 (stereo not given) | 0.75% [middle of 5 runs]
5 | CC(=O)CC[N+](C)(C)C | -22.7%
6 | O=C(O)[C@H]1[C@@H](C2CCCCC2)O[C@@H](C2CCCCC2)O[C@H]1C(F)(F)F | 91.8% (active)
7 | CN(NC(=O)/C(=C/C=C/c1ccccc1)NC(=O)c1ccccc1)C1=C(Cl)C(=O)[N+](c2ccccc2)=CC1 | 35.2%
8 | CCCCOc1ccc(Nc2c3ccccc3nc3ccccc23)cc1 | 88% (active)
9 | N#C/C(=C1C=C/C(=N\O)C(Cl)=C\1)c1ccccc1 | 43%
10 | COc1ccc(C(=O)OCCc2ccccc2)cc1 | 1.85%
11 | Cc1c2ccncc2c(C)c2c1oc1ccccc12 | 51%
12 | CCCC#CCOC(=O)c1cc([N+](=O)[O-])cc([N+](=O)[O-])c1 | 99.7% (active)
13 | Nc1nc(Nc2ccccc2)nc(Nc2ccccc2)n1 | 85.8% (active)
14 | COc1ccc(/C=C2\S/C(=N/Nc3nc(-c4ccccc4)cs3)NC2=O)cc1OC | 95.5% (active)
15 | CCCCCCCCCCCC[N+](C)(C)Cc1ccccc1 (tested in a mixture with another compound) | 99.7% (active) and 99.8% (active) and 86.8% (active)
